# Bioassay records as filed in PubChem BioAssay.
# MCF10A rereplic: A quantitative high throughput screen for small molecules that induce DNA re-replication in MCF 10a normal breast cells; MCF 10A DNA re-replication, Hoechst nuclear intensity, 48 h; Potency, µM (titrated, usually from 46.1 µM), most hits filed as activators; 2.9% of 350,000 active; further: nearly all actives have a fitted effect of over 50% in size
# KB-V1 cytotox: qHTS assay for MDR1-selective chemotherapeutics: Primary screen using the drug-selected MDR subline cells KB-V1; 3.4% of 400,000 active; KB-V1 MDR cells viability, CellTiter-Glo, 72 h; Potency, µM (highest dose often 46.1 µM), usual class: cytotoxic; AID 1347076, 2019; further: nearly all actives have a fitted effect of over 60% in size
#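 Readout: CellTiter-Glo luminescence, 10 min after addition. Cells: KB-V1 MDR subline, 72 h at 37 degrees C with compound. Analysis: corrected, normalized data fitted to concentration-effect curves.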
# KB-3-1 cytotox: qHTS assay for MDR1-selective chemotherapeutics: Primary screen using the parental adenocarcinoma cell KB-3-1; Potency, µM (series often up to 46.1 µM), actives largely listed as cytotoxic; 1.4% of 400,000 active; KB-3-1 viability, CellTiter-Glo ATP luminescence, 72 h; further: nearly all actives have a fitted effect of over 60% in size
#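 Screening of KB-3-1 cells (DMEM, 10% FBS, phenol-red free) ran from lowest to highest compound concentration; after 72 h at 37 °C viability was read luminescently and curves fitted.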
# HT1080 IDH1KD tx: qHTS for induction of synthetic lethality in tumor cells producing 2HG: qHTS for the HT-1080-IDH1KD cell line; HT-1080 IDH1 knockdown viability, ATP luminescence, 48 h; Potency, µM (highest dose often 46.1 µM), hits mostly cytotoxic; 2% of 360,000 active
#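 HT-1080-IDH1KD cells (IDH1 knocked down), 750/well in RPMI with 5% FBS, treated with compound 48 h at 37 degrees C. Viability by CellTiter-Glo luminescence, normalised to DMSO and no-cell wells; concentration-response curves classed.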
# HT1080NT lethal: qHTS for induction of synthetic lethality in tumor cells producing 2HG: qHTS for the HT-1080-NT fibrosarcoma cell line; Potency, µM (series often up to 46.1 µM), most hits filed as cytotoxic; HT-1080-NT fibrosarcoma viability, CellTiter-Glo ATP luminescence, 48 h; 1.6% of 360,000 active;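 further: NT is the 2HG producing partner of a matched IDH1 knockdown line; nearly all actives have a fitted effect of over 55% in size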
#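 750 cells/well, RPMI + 5% FBS; 2 h settle, compound pin-transfer, 48 h at 37 degrees C. CellTiter-Glo 10 min RT, luminescence. Normalized to DMSO and media-only wells.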
# SW480 rerep: A quantitative high throughput screen for small molecules that induce DNA re-replication in SW480 colon adenocarcinoma cells; 1.8% of 340,000 active; SW480 DNA re-replication, Hoechst DNA content imaging, 48 h; AID 624297, 2012; Potency, µM (highest dose often 46.1 µM), most hits filed as activators; further: nearly all actives have a fitted effect of over 55% in size
#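 Per well, 250 cells were exposed to pinned compound for 48 hr. Nuclear DNA was visualised with Hoechst (40 min, 37 C) and total object intensity recorded by fluorescence scanning.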
# Numbers stand for hits; - = inactive; ? = inconclusive; . = no result shown. Sampled rows, rich in hits. Any-hit rate of the full collection: about 7.9%. The call rests on the fitted dose curve; in most records, active means well fitted curve in the direction sought with a large enough effect; inconclusive means small, poorly fitted or top-dose-only effect, or another doubt; inactive means no such curve, though single readings can be large; an effect the other way counts as inactive or inconclusive.
SMILES,MCF10A rereplic,KB-V1 cytotox,KB-3-1 cytotox,HT1080 IDH1KD tx,HT1080NT lethal,SW480 rerep
O=C1/C(=C\c2cc(Cl)c(O)c(Cl)c2)SC(=S)N1Cc1ccccc1,2.1µM,3.7µM,?,?,?,?
COc1ccc2c(=O)c3c(=O)n(Cc4ccco4)c(-c4cc(OC)c(OC)c(OC)c4)nc3oc2c1,?,-,-,-,-,-
CCc1ccc(NC(=O)C(=O)NCCc2csc(-c3cccc(F)c3)n2)cc1,.,-,-,.,.,.
O=C(CO/N=C/c1ccccc1O)N1CCc2ccccc21,-,13µM,-,-,-,-
O=C(c1ccccc1)[C@@H]1[C@@H](C(=O)c2ccc(F)cc2)[C@@]2(C(=O)Nc3ccccc32)[C@H]2c3ccccc3C=CN12,-,?,?,-,-,-
O=C(O)c1cccc(-c2csc(C(O)(c3ccccc3)C(F)(F)F)n2)c1 (configuration not stated),.,-,-,-,-,.
COc1ccc(N2CC3=C(C2=O)C(c2ccc(Br)cc2)NC(=O)N3C)cc1 (configuration not stated),.,25.9µM,-,.,.,.
CCOc1ccccc1NC(=O)CSc1nnnn1-c1ccccc1,-,9.2µM,-,-,-,-
CCOC(=O)C1(Cc2cccc(F)c2)CCN(Cc2nc(CC)[nH]c2C)CC1,12.6µM,-,-,-,?,5.8µM
CCN1C(=O)CSC1=Nc1ccc(C(=O)O)cc1,-,-,-,-,-,-
S=C(Nc1ccccc1)Nc1ccc(Cl)cn1,-,-,-,-,-,-
CCOc1ccc(/C=N/n2c(C3CCCCC3)n[nH]c2=S)cc1,10.3µM,-,-,-,-,-
CC(C)(C)C(=O)/C(=C/c1ccc(Cl)cc1)n1cncn1,6.5µM,?,?,-,16µM,?
O=C(NCc1ccc2c(c1)CCN2C(=O)c1ccncc1)c1cccc(Cl)c1,.,-,-,.,.,.
COc1cccc(NC(=O)Nc2nc(-c3ccc(OC)c(OC)c3)cs2)c1,20.6µM,?,18.4µM,7.31µM,11.6µM,-
CN1C(=O)C2(NCCc3c2[nH]c2ccccc32)c2ccccc21 (configuration not stated),-,-,-,-,-,-
COCCn1cc(-c2csc(N)n2)c2ccccc21,-,-,-,-,-,-
CCOC(=O)c1ccc(NC(=O)c2cccc(S(=O)(=O)N3CCOCC3)c2)cc1,-,23µM,-,-,-,-
O=C(Nc1ccccc1C(=O)NC1CCCCC1)c1ccccc1,-,-,-,-,-,-
COc1ccc(S(=O)(=O)N2CCCC2CNC(=O)C(=O)NCCc2ccccc2)cc1 (configuration not stated),?,4.6µM,8.2µM,18µM,?,?
Cc1ccc(-n2ncc3c(N4CCN(C)CC4)ncnc32)cc1Cl,.,-,-,.,.,.
O=C1NC(=O)C([N+](=O)[O-])=C(O)C1=O,.,-,-,-,-,.
COc1ccc(C2c3ccc4ccccc4c3Oc3ncn(CCN4CCOCC4)c(=N)c32)cc1 (configuration not stated),-,?,?,?,?,23µM
O=C(N/N=C/c1cn(-c2ccccc2)nc1-c1cccnc1)c1ccc(F)cc1,3.26µM,-,-,-,-,-
Cn1nc(-c2ccccn2)nc2c(=O)n(C)c(=O)nc1-2,2.9µM,-,?,1.6µM,1.8µM,0.82µM
SMILES,MCF10A rereplic,KB-V1 cytotox,KB-3-1 cytotox,HT1080 IDH1KD tx,HT1080NT lethal,SW480 rerep
CCOc1ccc2ncc(S(=O)(=O)c3ccc(C)cc3)c(N3CCC4(CC3)OCCO4)c2c1,?,4.1µM,?,-,-,?
Cc1ccn2c(=O)c(NC(=O)c3cccs3)c(C)nc2c1,-,-,-,-,-,23.1µM
O=[N+]([O-])c1ccc(Sc2ccc(Cl)c(Cl)c2)nc1,15µM,?,-,-,-,-
COc1ccc(Cl)cc1Nc1nc2ccc(C)cc2n2cnnc12,8.2µM,-,-,-,-,-
O=C(Nc1ccc(Br)cn1)c1cnn2c1NC(=C1CC1)C=C2C(F)F,.,-,?,.,.,.
O=C(c1c[nH]c(C(=O)C(Cl)(Cl)Cl)c1)c1ccc(F)cc1F,-,-,-,-,-,?
Cc1ccc(NC(=O)[C@@H](C)NC(=O)[C@@H]2Cc3ccccc3CN2)cc1,-,-,-,?,-,-
COc1ccccc1C(=O)Nc1nnc2n1CCS2,.,?,-,.,.,.
Cc1ccc(Cn2c(C(C)NC(=O)c3ccccc3)nc3ccccc32)cc1 (configuration not stated),.,-,-,.,.,.
COCCCNC(=S)N/N=C/c1ccc(OC)c(Br)c1,-,-,-,-,-,3.26µM
O=C(O)CN1CCNCCN(CC(=O)O)CCNCC1,-,?,?,?,-,2.9µM
COCCn1nnnc1C(c1cc2c(C)cc(C)cc2[nH]c1=O)N1CCCCCC1 (configuration not stated),-,-,-,?,-,-
CCc1ccccc1NC(=S)NCC1CCN(c2ccc(OC)cc2)C1 (configuration not stated),?,20.6µM,?,-,?,-
CSC1=NC(=O)/C(=C\c2cccc3ccccc23)S1,15µM,?,-,-,-,-
O=C(CSc1ncnc2ccccc12)NCc1ccco1,-,-,-,-,-,-
CC1CCCC(NC(=O)c2cccc(S(=O)(=O)N3CCOCC3)c2)C1C (configuration not stated),.,-,-,-,-,.
COc1ccc(-c2csc(C(O)(c3ccccc3)C(F)(F)F)n2)cc1 (configuration not stated),.,-,-,?,?,.
Cc1ccc2c(CNC3CCC(C)CC3)c(C(=O)O)n(Cc3cccc(F)c3)c2c1 (configuration not stated),.,-,?,.,.,.
